The chains are these.
B1: GBRAPL2_106_7264 (protein)
chain: EGLEKARKLAKEALEKAKKLPEAFKKGDEEAIDELLELLDELTRLAIELGLDEVAALVADAFDNVFAASEDPETAEEDLEEAIKDLEEALKLIEKKIKEL
B2: GBRAPL2_0_7242 (protein)
chain: MEELLEELLSLSLEEAKARIRELAEEAIKLLKEDPEEGKKYAEELVEVFAEVLEKTKNEELREVIEEEVDRIVKEAAEIDPNFAAYLASIMGSAIYEVES
B3: GBRAPL2_0_7247 (protein)
chain: MEELLKELLELSVEEAKKKIKELAKKAVELIKKDPEKGLEEAEKLAEVFAEYLEETKNEELAEAVDEAARLLVEEAEKVDPNAAAYIASEVGSALLDLEM
B4: GBRAPL2_0_7261 (protein)
chain: MEEVLEKMKKLSIEEAAKLAKEYLEKLRNDPSVTPEEFEEAALKILEVLAEKVKKEKTEEALEIFEELVDYATKLAAEIDPNLAAYIDSYGGSLIMELEE
B5: GBRAPL2_106_7265 (protein)
chain: SGLEELLKLLEEALEKAKKLPEAFKKGDEEAVDELLELLDEATRLAIELGLDEVAALVAAAFDDVFAASEDPETAEEDFEEAIEDLEEAKELVEKRLEEE
B6: GBRAPL2_0_7260 (protein)
chain: MEEVLEKMKKLSLEEATKLAKEYLEKLRADPNVTKEEFEEAAEKLLEVLAEKAKKEKTEEALELFDEFVDYFTELAKKIDPNLAAYIASYGGSLLYEIES
B7: GBRAPL2_0_7254 (protein)
chain: MEKLLKELLSLSVEEAQKAIKEEAEKVVKYLKEDPEKGLEKAEELAEVFAELLKERKDEKLEETIEEAIDKIVKEAAKIDPNKAAYIAAIIGSALYEVES
B8: GBRAPL2_0_7246 (protein)
chain: MEELKKELLSLSLEEAKKKIKELAEKVIKLIKEDPEKGIEEAEKLTEVFAEVLVERKDEELKKVVEEAVEKIVEEVKKVDPKAAAYIDAIYGSALMEVEG
B9: GBRAPL2_0_7253 (protein)
chain: KEELLEKLLSLSIEEAIKEVKKLAEEVIKYIKEKPEEGLKKAEELAEIFAELIEARKDEKLIKAVEEAIEKIVEEAKKIDPNEAAYIASIIGSALYEVES
B10: GBRAPL2_0_7255 (protein)
chain: LEEVLKKMKESSIEEAVELAKEEADRLVADPSVTPEEFEEAAVALLEVLAEKAKEEKTEEALELLEEAVDYLTELAKKVDPDVAAFIDTYGGSLLYELEE
B11: GBRAPL2_0_7243 (protein)
chain: MEELLKELLSLSLEEAKAAIKELAEEAIKLIREDPEKGIKYAEELMEVFAEVLEKRKDEELLKVIEEAVEKIVEEVAKVDPNEAAYIDAIFGSAVMEVEG
B12: GBRAPL2_106_7267 (protein)
chain: EKLKELLKQLEELAKKIEELLKKADENDEELIDETLELLNEATRQAIEAGLDEVAALLADAFNHVFEAKENPEERKENLEEALKDVKEAIKLVKKKIKEA
B13: GBRAPL2_0_7262 (protein)
chain: MEKVLEEMEKLSIEEAAKLAKEYAEKLKADPSVSPEQFEEAVLALLEVLYKKVKKEKTEKALEIFEEAVDYFTELAAEVDPNLAAYVDSYAGSLIMELEE
B14: GBRAPL2_0_7241 (protein)
chain: MEELLKRLLSLSLEEAKAEIKRLAEEVIKLIKEDPEKGKKEAEELVEVFAEYLIKSKNEELLEVIEEEVDKIVKEVAKIDPNFAAYLDSIIGSAIAEVES
B15: GBRAPL2_0_7263 (protein)
chain: LEKVLEEMKKLSIEEAKKLAKEYLEKLRDDPSVTPEEFLEAALKILDVLYEKVKKEKTEEALEIFEEFRDFAVELAAKVDPNIAAEVDSYAGSLIMELEE
B16: GBRAPL2_106_7268 (protein)
chain: KKLEEILEELEEALELVEELLERAEEKDEELLDETLELLDRVTRLAIEAGLDEVAALVADAANDVFAAEEDPENRKEYLERAKEDLEEAIKLVKEKIKEA
B17: GBRAPL2_128_7271 (protein)
chain: KKIVEIDVDIKDEESYNLALEILDEISENSSPEVKKLADAAKDLVESAKEEGFGENVTAVDILSDEEAALLQKIYEEIKKKYGKEKVNSVVKLDISDVPP
B18: GBRAPL2_128_7272 (protein)
chain: MKLVEITINIKDEESYNLAIEILDRIAEKSSPEVADLADAAKDAAEIAAENGYDEKVVVVDVLSEEEAEELKKIYEEIKKELGEEKVKSVVELEITDIEP
B19: GBRAPL2_0_7251 (protein)
chain: MEELLEELLSLSLEEAKKKIKELAEKVIKLIKEDPEKGLEEAEKLAKVFAEYLIETKNEELEKVIDEAIDKIVKEVAKIDPNKAAYIDAIIGSAIMEVES
B20: GBRAPL2_0_7252 (protein)
chain: MEELLKELLSLSLEEAKAAIEKLAEEVIKLIEKDPEKGLKAAEELAEVFAEYLIERKNEELEEAIVKAIDKLVKEVAKVDPNKAAYIDSIIGSAIMEVEG
B21: GBRAPL2_106_7266 (protein)
chain: EKLEELKKLLEEALELAKKLPEAFKAGDEEAIDELLDLLDEATRLAIELGLDEVAALVADAFDNVFAASEDPETAEEDFKEAIKNLEEALKLVEEELKKL
B22: GBRAPL2_0_7244 (protein)
chain: MEELLKRLLSLSLEEAKKEIKELAEKVIKLIREKPEEGIKAAEELMEVFAEVLVERKDEELEEVVEEAVDAIVEEVAKVDPNAAAYIDAIFGSAIMEVEG
B23: GBRAPL2_0_7257 (protein)
chain: MEEVLKKMKELSIEEAAKLAKEEIEKLVADPSVTVEELEEAIEKLLEVLAEKVKEEKTEEALEILDEFVDYATELAAKVDPNLAAYVASYGGSLLYELEE
B24: GBRAPL2_0_7258 (protein)
chain: LEEILKEMKTLSIEEAAELAKEEAERLVADPSVTPDEFEAAAFAMLEVLAEKVKKEKTEEALEIFDEAVDHFTALAAKIDPLTAAAVATHGGSLIYEIES
B25: GBRAPL2_128_7270 (protein)
chain: MKIVELDVNVKDEESYELALEILDEIAKNSSPEVKDLAEAARDLVEEAKKRGFGENVTAVDILSDEDAEELKKIYEELKKKYGEEKVNSVLELEISDVPP
B26: GBRAPL2_0_7256 (protein)
chain: LEEVLEEMKKLSIEEAAKLAKEYAEKLLADPSVTPEEFLEAIEKLLEVLAEKVKEEKTEEALEIFEEAVDYFTALAAKIDPNLAADVATYGGSLLYEIEE
B27: GBRAPL2_0_7250 (protein)
chain: MEELLKELLSLSLEEAKKKIKELTEEVIKLIEKDPKKGLEKAIELAEIFAEYLIERKNEELEEVIDEAIDKLVKKVAEVDPNEAAYIDAIIGSAIMEVEG
B28: GBRAPL2_0_7249 (protein)
chain: MEEELKELLSLSTEEAKKKIKEKAKEVIELIKKDPEEGLKAAEELAEIFAEYLEKTKNEELEEVIDEAIDEIVKEVAKVDPNEAAYIDAIIGSAIMEVEG
B29: GBRAPL2_106_7269 (protein)
chain: EELKELLEKLKELKEKIEELLEKAEEKDEELYDETIELADEVTRLAIELGLDEVAALIADAANDIFEALENPEERKEDLEEALEDVEEAIKLVEEEIKKE
B30: GBRAPL2_0_7248 (protein)
chain: MEELLKELLSLSTEERKKKIKELAKEAVKLIKEDPEKGLEAAIELAEVFAKVIEETKNEEIAEVVDEAIDLIVKEAAEVDPNAAAEIASIVGSALLELEM
B31: GBRAPL2_0_7259 (protein)
chain: LEEVLEEMKELSIEEAAELAKKYVKELVADPSVTPEQFLEAAEALLEVLAEKVKEEKTEEALEIFDEAVDYFTEEAKKIDPETAAAVATYGGSLLYEIES
B32: GBRAPL2_0_7245 (protein)
chain: MEELLEKLLSLSLEEAKKKIKELAEKAIKLIKEDPEKGIKEAEKLAEVFAEVLEKRKDEELLKVIEEAIDKIVKEVAKVDPNAAAYIDAIFGSAIMEVEG

Chain of GABARAPL2, P60520 (P60520 whole entry, the tested form may be a part): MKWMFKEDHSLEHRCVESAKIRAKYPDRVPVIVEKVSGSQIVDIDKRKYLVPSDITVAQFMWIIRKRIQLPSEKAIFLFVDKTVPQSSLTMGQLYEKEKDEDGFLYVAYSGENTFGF

The target in this assay is GABARAPL2, P60520. The assay is described as follows: median log2 fold change of GCK-ALFA target abundance (FLAG IP / Myc IP barcode read proportion) (log2 ratio); each designed protein is fused to an ALFA-tag nanobody in HEK293 cells to bring the named protein to FLAG-tagged glucokinase (GCK); Myc marks an untargeted standard; higher = target protein stabilised (more abundant). Particulars: target protein: 3xFLAG-MCP-GCK-ALFA reporter; HEK293 landing pad (RPLP). The method in brief:
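HEK293 landing-pad cells received a recombined binder library fused to the ALFA nanobody and were induced with 2 μg mL^−1 doxycycline, then transfected with a plasmid encoding a FLAG-tagged target and a Myc-tagged standard. Lysates were collected after 48 h for anti-FLAG and anti-Myc immunoprecipitation, and the circular RNA barcodes were reverse transcribed, amplified and sequenced. Target abundance for each binder is the median log2 ratio of FLAG to Myc barcode read proportions. Barcodes had to reach a proportion of at least 10^−7 in both replicates, each binder needed at least 3 barcodes per replicate, a pseudocount of 10^−6 was applied, and the two replicates were pooled.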
For the molecule B1, the “median log2 fold change” value was -0.195.

Take B2: the “median log2 fold change” value came out at 0.159.

On to B3, for which the “median log2 fold change” value is -0.0333.

Turning to B4, the “median log2 fold change” value was 0.0589.

As to B5, the “median log2 fold change” value was -0.285.

With B6, the “median log2 fold change” value worked out at 0.248.

For B7, the “median log2 fold change” value turned out to be 0.0528.

B8: the “median log2 fold change” value worked out at 0.169.

B9: the “median log2 fold change” value came to 0.152.

As for B10, the “median log2 fold change” value was -0.088.

Regarding B11, the “median log2 fold change” value was determined as 0.0124.

As to B12, the “median log2 fold change” value worked out at 0.226.

As to B13, the “median log2 fold change” value came out at 0.203.

Consider B14, for which the “median log2 fold change” value came to 0.00211.

Turning to B15, the “median log2 fold change” value is 0.11.

Turning to B16, the “median log2 fold change” value was -0.012.

On to B17, for which the “median log2 fold change” value is -0.852.

Turning to B18, the “median log2 fold change” value is -0.21.

Take B19: the “median log2 fold change” value is -0.108.

With B20, the “median log2 fold change” value worked out at 0.0463.

Turning to B21, the “median log2 fold change” value was determined as 0.00104.

As for B22, the “median log2 fold change” value was -0.291.

As for B23, the “median log2 fold change” value is -0.0513.

In the case of B24, the “median log2 fold change” value is -0.0288.

For the molecule B25, the “median log2 fold change” value is -0.268.

For the molecule B26, the “median log2 fold change” value was 0.0867.

Regarding B27, the “median log2 fold change” value was -0.0651.

Consider B28, for which the “median log2 fold change” value was -0.0458.

Consider B29, for which the “median log2 fold change” value was -0.274.

In the case of B30, the “median log2 fold change” value is 0.0975.

With B31, the “median log2 fold change” value came to 0.154.

On to B32, for which the “median log2 fold change” value was determined as 0.154.

For the origin of these results see the supplement of paper PMC12632987.
